Source: PubChem BioAssay AID1159580 (chemical genetic matrix, 2015)
Where “and” joins values, the source holds several entries; their conditions need not be identical. Equal values may be shown once. Out of some 5,500 compounds screened, about 2,000 (36%) were called active. Roughly 18% stayed inconclusive and do not appear here. Cut-off read from the data, not from the text of the source: active = normalized growth mostly below about 0.91 (no sharp cut-off); inconclusive = no clear call, values can overlap the other calls; inactive = mostly above about 0.92. The list shows a part of the results.

Test: chemical genetic growth profiling, strain panel (AID 1159580);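 note: tested at 20 µM; growth read once vehicle control cultures reached saturation at 30 °C; 1 = growth at the plate median or of vehicle wells; lower values mean less growth of the strain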
Settings: growth OD

Measured: normalized growth

CC(C)(C)NCC(O)c1ccc(O)c(CO)c1 (stereo not given)
inactive: S. cerevisiae deletion strains, locus YJR075W, strain HOC1, hits give low values 0.997 and 1.01 | S. cerevisiae deletion strains, locus YKL009W, strain mrt4, hits give low values 1.02 | S. cerevisiae deletion strains, locus YKL068W, hits give low values 1.01 | S. cerevisiae deletion strains, locus YKL085W, strain MDH1 (second series), hits give low values 1.03 | S. cerevisiae deletion strains, locus YKL085W, strain MDH1, hits give low values 1.03 | S. cerevisiae deletion strains, locus YKL160W, strain elf1, hits give low values 1.02 | S. cerevisiae deletion strains, locus YKL190W, strain CNB1, hits give low values 1.02 | S. cerevisiae deletion strains, locus YKR001C, strain vps1, hits give low values 1.01 | S. cerevisiae deletion strains, locus YKR026C, strain gcn3, hits give low values 0.999 | S. cerevisiae deletion strains, locus YKR091W, strain srl3, hits give low values 1 | S. cerevisiae deletion strains, locus YLL001W, strain dnm1, hits give low values 1.02 | S. cerevisiae deletion strains, locus YLL026W, hits give low values 1 | S. cerevisiae deletion strains, locus YLL041C, strain sdh2, hits give low values 1.02 | S. cerevisiae deletion strains, locus YLR027C, strain aat2, hits give low values 1.01 | S. cerevisiae deletion strains, locus YLR039C, strain RIC1, hits give low values 1.06 | S. cerevisiae deletion strains, locus YLR058C, strain SHM2, hits give low values 1.01 | S. cerevisiae deletion strains, locus YLR102C, strain apc9, hits give low values 1.01 | S. cerevisiae deletion strains, locus YLR113W, strain HOG1, hits give low values 1.01 | S. cerevisiae deletion strains, locus YLR221C, strain rsa3, hits give low values 1.01 | S. cerevisiae deletion strains, locus YLR258W, strain gsy2, hits give low values 1.02 | S. cerevisiae deletion strains, locus YLR262C, strain YPT6 (second series), hits give low values 1 | S. cerevisiae deletion strains, locus YLR262C, strain YPT6, hits give low values 1.04 | S. cerevisiae deletion strains, locus YLR268W, strain sec22, hits give low values 1.02 | S. cerevisiae deletion strains, locus YLR320W, strain mms22, hits give low values 1.02 | S. cerevisiae deletion strains, locus YLR330W, strain CHS5, hits give low values 1.01 | S. cerevisiae deletion strains, locus YLR342W, strain FKS1 (second series), hits give low values 1.04 | S. cerevisiae deletion strains, locus YLR342W, strain FKS1, hits give low values 1.01 | S. cerevisiae deletion strains, locus YLR357W, strain rsc2, hits give low values 1.04 | S. cerevisiae deletion strains, locus YLR370C, strain arc18, hits give low values 1.01 | S. cerevisiae deletion strains, locus YLR371W, strain rom2, hits give low values 1 | S. cerevisiae deletion strains, locus YLR384C, strain iki3, hits give low values 1.02 | S. cerevisiae deletion strains, locus YLR418C, strain cdc73, hits give low values 1.05 | S. cerevisiae deletion strains, locus YML016C, strain PPZ1, hits give low values 1.01 | S. cerevisiae deletion strains, locus YML032C, strain rad52, hits give low values 1.01 | S. cerevisiae deletion strains, locus YML120C, strain ndi1, hits give low values 1 | S. cerevisiae deletion strains, locus YML124C, strain tub3, hits give low values 1.01 | S. cerevisiae deletion strains, locus YMR058W, strain fet3, hits give low values 1 | S. cerevisiae deletion strains, locus YMR078C, strain ctf18, hits give low values 1.02 | S. cerevisiae deletion strains, locus YMR125W, strain sto1, hits give low values 1.03 | S. cerevisiae deletion strains, locus YMR129W, hits give low values 1.01 | S. cerevisiae deletion strains, locus YMR205C, strain PFK2, hits give low values 1.02 | S. cerevisiae deletion strains, locus YMR223W, strain ubp8, hits give low values 1.06 | S. cerevisiae deletion strains, locus YMR231W, strain pep5, hits give low values 1.01 | S. cerevisiae deletion strains, locus YMR263W, strain SAP30, hits give low values 1.02 and 1 | S. cerevisiae deletion strains, locus YMR307W, strain GAS1, hits give low values 1.11 and 0.997 and 0.979 | S. cerevisiae deletion strains, locus YNL067W, strain RPL9B, hits give low values 1.01 | S. cerevisiae deletion strains, locus YNL071W, strain lat1, hits give low values 1 | S. cerevisiae deletion strains, locus YNL128W, strain TEP1, hits give low values 1.02 | S. cerevisiae deletion strains, locus YNL175C, strain NOP13, hits give low values 1 and 1.03 | S. cerevisiae deletion strains, locus YNL183C, strain NPR1, hits give low values 0.974 | S. cerevisiae deletion strains, locus YNL197C, strain WHI3, hits give low values 1 and 1.01 | S. cerevisiae deletion strains, locus YNL209W, strain ssb2, hits give low values 1.02 | S. cerevisiae deletion strains, locus YNL224C, strain SQS1, hits give low values 0.996 and 1 | S. cerevisiae deletion strains, locus YNL233W, strain BNI4, hits give low values 0.99 | S. cerevisiae deletion strains, locus YNL248C, strain rpa49, hits give low values 1.03 | S. cerevisiae deletion strains, locus YNL250W, strain rad50, hits give low values 1.02 | S. cerevisiae deletion strains, locus YNL271C, strain bni1, hits give low values 1.02 | S. cerevisiae deletion strains, locus YNL298W, strain CLA4, hits give low values 1.02 | S. cerevisiae deletion strains, locus YNL307C, strain MCK1, hits give low values 1.02 | S. cerevisiae deletion strains, locus YNL322C, strain KRE1 (second series), hits give low values 1.01 | S. cerevisiae deletion strains, locus YNL322C, strain KRE1, hits give low values 1.01 and 1.03 | S. cerevisiae deletion strains, locus YNR049C, strain mso1, hits give low values 1.01 | S. cerevisiae deletion strains, locus YNR052C, strain pop2, hits give low values 1.02 | S. cerevisiae deletion strains, locus YOL006C, strain TOP1, hits give low values 1.05 | S. cerevisiae deletion strains, locus YOL012C, strain htz1 1.03 | S. cerevisiae deletion strains, locus YOL147C, strain pex11, hits give low values 1.02 | S. cerevisiae deletion strains, locus YOR001W, strain rrp6, hits give low values 1.01 | S. cerevisiae deletion strains, locus YOR061W, strain CKA2, hits give low values 1.01 | S. cerevisiae deletion strains, locus YOR069W, strain VPS5, hits give low values 1.01 | S. cerevisiae deletion strains, locus YOR070C, strain gyp1, hits give low values 1.02 | S. cerevisiae deletion strains, locus YOR080W, strain dia2, hits give low values 1.03 | S. cerevisiae deletion strains, locus YOR083W, strain WHI5 (second series), hits give low values 1.01 | S. cerevisiae deletion strains, locus YOR083W, strain WHI5, hits give low values 0.966 | S. cerevisiae deletion strains, locus YOR106W, strain vam3, hits give low values 1.01 | S. cerevisiae deletion strains, locus YOR136W, strain idh2, hits give low values 1.02 | S. cerevisiae deletion strains, locus YOR144C, strain elg1, hits give low values 1.02 | S. cerevisiae deletion strains, locus YOR184W, strain ser1, hits give low values 1.02 | S. cerevisiae deletion strains, locus YOR231W, strain MKK1, hits give low values 1.02 | S. cerevisiae deletion strains, locus YOR265W, strain rbl2, hits give low values 1.01 | S. cerevisiae deletion strains, locus YOR270C, strain vph1, hits give low values 1.02 | S. cerevisiae deletion strains, locus YOR290C, strain snf2, hits give low values 1.03 | S. cerevisiae deletion strains, locus YOR316C, strain cot1, hits give low values 1.01 | S. cerevisiae deletion strains, locus YPL051W, strain arl3, hits give low values 1.01 | S. cerevisiae deletion strains, locus YPL055C, strain LGE1, hits give low values 1.01 | S. cerevisiae deletion strains, locus YPL078C, strain atp4, hits give low values 1 | S. cerevisiae deletion strains, locus YPL106C, strain sse1, hits give low values 1.04 | S. cerevisiae deletion strains, locus YPL240C, strain hsp82, hits give low values 1.02 | S. cerevisiae deletion strains, locus YPL241C, strain CIN2, hits give low values 1.01 | S. cerevisiae deletion strains, locus YPL256C, strain CLN2, hits give low values 1.04 | S. cerevisiae deletion strains, locus YPR119W, strain clb2, hits give low values 1.01 | S. cerevisiae deletion strains, locus YPR141C, strain kar3, hits give low values 1.01 | S. cerevisiae deletion strains, locus YPR163C, strain tif3, hits give low values 1.02 | S. cerevisiae deletion strains, locus YPR167C, strain met16, hits give low values 1.02 | S. cerevisiae deletion strains, strain wtn01, hits give low values 1.04 | S. cerevisiae strains, strain wild type, hits give low values 1.01
